VACV mCherry inh = inhibitors of vaccinia virus infection (mCherry reporter signal); Vaccinia virus mCherry reporter infection, fluorescence; Potency, µM (top dose mostly 36.5 µM), without a hit: top-dose activity change, negative = inhibition, usual class: inhibitors; actives 0.63% (n = 310,000); AID 720579; calls by dose curve; tested in A549 cells; also: nearly all actives have a fitted effect of over 35% in size
VACV Venus inh = inhibitors of vaccinia virus (Venus reporter); actives 0.46% (n = 330,000); AID 720580; Vaccinia virus Venus reporter expression, fluorescence; Potency, µM (series often up to 36.5 µM), inactives show top-dose activity change, negative = inhibition, hits mostly inhibitors; calls by dose curve; tested in A549 cells; also: nearly all actives have a fitted effect of over 30% in size
MARV entry inh = blocks Marburg virus binding to or entry into cells; Marburg virus pseudotyped entry inhibition, cell reporter; Potency, µM (titrated, usually from 37.8 µM), for inactives: top-dose activity change, negative = inhibition, most hits filed as inhibitors; actives 1.8% (n = 300,000); calls by dose curve; tested in HEK293 cells
LASV entry inh = Lassa virus entry inhibition; Lassa virus pseudotype entry inhibition, cell reporter; Potency, µM (titrated, usually from 37.9 µM), inactives show at the top dose activity change, negative = inhibition, actives largely listed as inhibitors; actives 1.2% (n = 300,000); calls by dose curve; tested in HEK293 cells; also: nearly all actives have a fitted effect of over 50% in size
FMDV antiviral = antivirals against foot and mouth disease virus; Potency, µM (top dose mostly 57.9 µM), for inactives: top-dose activity change, negative = inhibition, most hits filed as inhibitors; FMDV antiviral cell-based qHTS; actives 1.2% (n = 410,000); calls by dose curve; tested in HEK293T cells; also: read-out not given here; nearly all actives have a fitted effect of over 45% in size
Sm TGR inh = blocks Schistosoma mansoni thioredoxin glutathione reductase; Q962Y6; actives 3% (n = 360,000); AID 485364; purified TGR, DTNB reduction, TNB absorbance 405 nm; Potency, µM (series often up to 114 µM), for the others: at the top dose activity change, negative = inhibition, usual class: inhibitors; active = well fitted inhibition curve with a large enough effect; inconclusive = small, poorly fitted or top-dose-only effect; inactive = no such curve, though single readings can be large or run the other way; also: nearly all actives have a fitted effect of over 60% in size
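First, TGR (20 nM dispensed) and NADPH were mixed with compound. Second, a 15 min room-temperature incubation followed. Third, further NADPH and then DTNB were added to start the reaction. Finally, TNB absorbance was monitored kinetically.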
* hit, by the source's call; i = inactive; ? = inconclusive; / = no result shown; [ ] = another dose, or the depositor's remark. Rows were chosen to be rich in hits. Some 5.4% of all compounds tested hit in one or more screens of this group. % is scaled to controls: 0 for no effect and ±100 for the full control effect; potency is read from the fitted curve at half-maximal effect.

SMILES | VACV mCherry inh | VACV Venus inh | MARV entry inh | LASV entry inh | FMDV antiviral | Sm TGR inh
CCCC(=O)NCCc1c(I)[nH]c2ccc(OC)cc12 | -3.7% | -18.5% | / | / | 1.0% | /
COc1cc(NC(=O)c2csc(N)n2)cc(C(=O)Nc2cccc(C(F)(F)F)c2)c1 | ? | ? | / | / | 25.1µM* | 8.7%
O=[N+]([O-])c1ccc(O)c2ncccc12 | 10µM* | ? | ? | ? | -19.9% | ?
O=C(/C=C/c1ccco1)Nc1cccc(C(=O)Nc2ccccc2C(=O)O)c1 | 30.8%[7.34 µM] | 4.0%[7.34 µM] | / | / | 2.0% | 3.98µM*
NS(=O)(=O)c1ccc(CCNc2ncnc3c2c(-c2ccccc2)cn3-c2ccc(F)cc2)cc1 | / | ? | ? | ? | 15.8µM* | -1.5%
CC(/C=N/n1c(C2CCCCC2)n[nH]c1=S)=C\c1ccccc1 | / | / | ? | 18.3µM* | -20.3% | 0.7%
CN(CC(=O)Nc1cccc(F)c1)C(=O)c1cc(-c2ccco2)nc2ccccc12 | -0.6% | -3.1% | ? | 9.6% | -21.9% | 7.94µM*
Cc1cc(Cl)n2c(nc3ccccc32)c1C#N | ? | -29.1% | 4.47µM* | ? | 7.94µM* | 3.16µM*
Cc1c(Cl)cccc1NC(=S)NNS(=O)(=O)c1ccc([N+](=O)[O-])cc1 | 10µM* | ? | 9.3% | -1.0% | 8.4% | -21.0%
N#CC1=C(N)SC(N)=C(C#N)C1c1ccoc1 | / | / | / | / | / | 5.01µM*
CN(C)c1ccc(C(=O)C(=O)N2CCN(c3ccccc3)CC2)cc1 | ? | -18.1% | / | / | -9.0% | /
O=C(c1ccc2c(c1)CCN2S(=O)(=O)c1ccc(Cl)cc1)N1CCN(c2ccc(F)cc2)CC1 | -19.6% | -22.1% | -2.5%[46.1 µM] | -10.7%[46.1 µM] | -26.9% | 0.4%
Cc1cccc(C)c1OC(=O)CSc1nnc(-c2cccs2)o1 | -1.7% | -4.0% | -1.4%[46.1 µM] | 0.4%[46.1 µM] | 0.8% | 3.0%
CCCc1nc2c(C)cc(C)cc2c(N)c1CC | / | / | 23.1µM* | -1.4% | -24.1% | 0.1%
CCCN1CCN(C(=O)Cn2c(-c3cccs3)cc3ccccc32)CC1 | -9.9% | -11.4% | / | -1.9%[46.1 µM] | -8.2% | -6.7%
Cc1ccc(C(=O)NC2CCN(CC(=O)Nc3cccc([N+](=O)[O-])c3)CC2)cc1 | -0.6% | -3.4% | 0.794µM* | -9.8% | -8.2% | 0.0%[57.1 µM]
CCCN1CCCC(c2ccc(Nc3nc(Nc4cc(F)ccc4C(N)=O)c4cc[nH]c4n3)c(OC)c2)C1 (configuration not stated) | / | / | / | 14.1µM* | / | /
CCCCCCCCCCCCCCCC[n+]1cccc2ccccc21 | 10µM* | 10µM* | ? | 7.94µM* | ? | ?
CN1CCN(CC(=O)Nc2nc3c(s2)CCCC3)CC1 | / | / | / | / | -11.7% | 15.0%
CCN(CC)CCCC(C)NC(=O)c1cccc(S(=O)(=O)N2CCc3ccccc32)c1 (configuration not stated) | 1.4% | -3.2% | ? | 17.5% | 1.3% | 15.8µM*
Cc1ccc(C2C(C#N)=C(N)SC(N)=C2C#N)cc1 | i | -3.4% | 13.9% | -1.0% | -20.1% | ?
Cc1nc(SCC(=O)NC(=O)NCc2ccccc2)nc(C)c1C | i | -11.8% | 22.2% | -5.6% | -16.7% | 11.2%
C=CCc1ccccc1OCC(O)CN(C(C)C)C(C)C (configuration not stated) | -7.0% | -19.3% | 6.31µM* | ? | -14.9% | 2.3%
O=C(C1=C[C@H](c2ccccc2)C[C@H](OCCCCO)O1)N1CCN(Cc2ccccc2)CC1 | -9.0% | -19.0% | / | / | -19.6% | 0.0%
OC(c1cccnc1)c1ccc2c(c1)CN(Cc1ccc(-c3ccccc3Cl)o1)CCO2 (configuration not stated) | -0.5% | -7.0% | / | / | 2.5% | /
SMILES | VACV mCherry inh | VACV Venus inh | MARV entry inh | LASV entry inh | FMDV antiviral | Sm TGR inh
COc1ccc(/C=C/C(=O)c2ccc(NC3=NCCCS3)cc2)cc1OC | -28.1% | ? | ? | -2.2% | 15.8µM* | -3.5%
COC1=C[C@H](C(=O)NCc2ccccn2)[C@@]2(C)Cc3ccccc3[C@@H]2CC1=O | / | / | -29.0%[14.2 µM] | / | / | /
O=C(/C=C/c1ccc(Cl)cc1Cl)c1ccc[nH]1 | / | / | / | / | 57.8% | /
COc1ccc2c(c1)c1c(c(=O)n(-c3ccc(F)c(Cl)c3)c(=O)n1Cc1ccccc1C)n2C | -3.9% | -6.3% | / | 1.7%[46.1 µM] | 6.9% | -3.9%
O=C(O)c1ccc2nc(-c3ccccc3)sc2c1 | -19.7% | -6.3% | 1.46µM* | 2.24µM* | 2.51µM* | 2.0%
Cc1ccc(C)c(N2CCN(C(=O)Nc3ccc4c(c3)N(C)C(=O)CS4)CC2)c1 | -20.2% | ? | / | / | 15.8µM* | 11.9%
CC(C)N(C1=N/C(=C\c2ccco2)C(=O)N1c1ccccc1)C(C)C | / | 0.8% | ? | 6.1% | -7.3% | 39.8µM*
Cc1ccccc1C(=O)Nc1nnc(S(=O)(=O)N(C)Cc2ccccc2)s1 | -4.4% | -2.4% | / | ? | 28.8% | -8.3%
Nc1cccc(-c2c[nH]c3ncc(-c4cccnc4)cc23)c1 | ? | 10µM* | / | / | -13.3% | /
COc1ccc2c(CNC3CCCCCC3)c(C(=O)O)n(Cc3ccc(C)cc3)c2c1 | -7.1% | -10.9% | / | -14.4%[46.1 µM] | -16.3% | -10.2%
Cc1sc2ncnc(N/N=C/c3ccccc3O)c2c1C | 3.55µM* | ? | 3.16µM* | 10.3µM* | 30.1% | -4.8%
Cc1cccc2c(N3CCCC3)nc(CNS(=O)(=O)c3ccccc3Cl)nc12 | -6.2% | 2.8% | / | / | -7.4% | /
CC(C)(C)NC(=O)C[C@H]1C[C@H](C(=O)N2CCCCC2)[C@@]2(C)c3[nH]c4ccc(Cl)cc4c3CCN2C1=O | i | ? | / | / | 0.0% | /
N=c1n(CCN2CCOCC2)c2ccccc2n1CC(O)COc1ccccc1 (configuration not stated) | -19.3% | 11.3% | ? | -9.2% | -28.0% | 0.0%
c1ccc(-c2csc(Nc3ccccn3)n2)cc1 | ? | -11.8% | ? | ? | -21.4% | -7.3%
N#C/C(=C\c1ccc(OCc2ccccc2)cc1)C(N)=O | -7.5% | 6.9% | 14.3%[46.1 µM] | 8.5% | 17.0% | 1.9%
OCC1CCCN(c2nc3cc4c(cc3cc2CNCc2cccc(C(F)(F)F)c2)OCO4)C1 (configuration not stated) | -11.6% | -11.4% | / | / | 0.2% | /
CS(=O)(=O)CCNCc1ccc(-c2ccc3ncnc(Nc4ccc(OCc5ccccc5)cc4)c3c2)o1 | / | / | / | 15.8µM* | / | /
O=C(O)/C=C/C(=O)Nc1ccc2c(c1)C(=O)c1ccccc1C2=O | / | / | / | / | 42.1% | 50.1µM*
CCN(CC)CCCNc1oc(-c2ccc(OC)cc2)nc1C#N | -11.5% | -1.4% | / | 5.3%[46.1 µM] | 13.9% | 8.1%
O=c1[nH]cc(F)c(=O)[nH]1 | 5.62µM* | -28.4% | ? | ? | 1.2% | -0.4%

Source: PubChem (National Center for Advancing Translational Sciences (NCATS))
